# Measurements: paper PMC7862700, “An all-to-all approach to the identification of sequence-specific readers for epigenetic DNA modifications on cytosine”
# Experiments:
# Assay in all cases: DAPPL (digital affinity profiling via proximity ligation, sequencing); 10 mM Tris-HCl pH 7.5, 50 mM NaCl, 1 mM DTT, 4% glycerol, room temperature, 30 min; GST-TFs on glutathione beads, 16-mer random dsDNA library, 0.1% formaldehyde crosslink after washing; high values mean tight binding
# FLI1 = molecular target: T1, FLI1 (Homo sapiens, UniProt Q01543 1-452); settings: protein: recombinant; tags: N-terminal GST; dsDNA, one strand shown
# T1 sequence: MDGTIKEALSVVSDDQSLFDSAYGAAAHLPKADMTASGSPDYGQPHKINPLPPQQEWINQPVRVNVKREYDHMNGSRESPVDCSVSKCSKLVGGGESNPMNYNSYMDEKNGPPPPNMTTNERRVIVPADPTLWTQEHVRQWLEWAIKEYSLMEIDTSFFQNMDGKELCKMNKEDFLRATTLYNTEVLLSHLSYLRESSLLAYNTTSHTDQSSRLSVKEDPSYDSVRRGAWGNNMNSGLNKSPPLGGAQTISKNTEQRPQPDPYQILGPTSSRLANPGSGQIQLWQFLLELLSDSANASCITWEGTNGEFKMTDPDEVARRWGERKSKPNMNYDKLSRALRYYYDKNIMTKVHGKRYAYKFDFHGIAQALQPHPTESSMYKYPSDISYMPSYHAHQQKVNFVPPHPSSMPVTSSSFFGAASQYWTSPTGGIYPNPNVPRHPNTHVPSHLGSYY
# Method in brief: (§1)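 Sequencing on an Illumina NextSeq500 followed washing, crosslinking with 0.1% formaldehyde, proximity ligation (BsaI/T4 ligase, 1 h, 37 °C) and PCR amplification of pools that had been incubated for 30 min at room temperature with 200 nmole of a random double-stranded 16-mer DNA library in Tris/NaCl/DTT/glycerol buffer. Each pool held DNA-barcoded human transcription factors, expressed in yeast as GST fusions and captured on glutathione beads, plus a tag-only sample. Binding signal is a hexamer's read frequency for a factor divided by its frequency in the tag-only sample.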
# ELK1 = molecular target: T2, ELK1 (Homo sapiens, UniProt P19419 1-428); settings: protein: recombinant; tags: N-terminal GST; dsDNA, one strand shown
# T2 sequence: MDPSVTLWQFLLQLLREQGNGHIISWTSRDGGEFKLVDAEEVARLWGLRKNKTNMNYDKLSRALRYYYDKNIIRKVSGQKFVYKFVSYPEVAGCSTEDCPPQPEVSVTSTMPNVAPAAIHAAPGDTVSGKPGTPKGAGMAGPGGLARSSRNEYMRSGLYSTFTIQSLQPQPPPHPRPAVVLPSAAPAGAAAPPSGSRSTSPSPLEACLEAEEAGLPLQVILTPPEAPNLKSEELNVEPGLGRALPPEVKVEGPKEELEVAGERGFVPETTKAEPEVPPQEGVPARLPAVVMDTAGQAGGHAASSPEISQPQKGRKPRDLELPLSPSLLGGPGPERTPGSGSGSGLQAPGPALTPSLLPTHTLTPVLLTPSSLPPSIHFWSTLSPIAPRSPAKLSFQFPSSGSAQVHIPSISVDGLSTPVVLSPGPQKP
# Method in brief: as §1
# GABPA = molecular target: T3, GABPA (Homo sapiens, UniProt Q06546 1-454); settings: protein: recombinant; tags: N-terminal GST; dsDNA, one strand shown
# T3 sequence: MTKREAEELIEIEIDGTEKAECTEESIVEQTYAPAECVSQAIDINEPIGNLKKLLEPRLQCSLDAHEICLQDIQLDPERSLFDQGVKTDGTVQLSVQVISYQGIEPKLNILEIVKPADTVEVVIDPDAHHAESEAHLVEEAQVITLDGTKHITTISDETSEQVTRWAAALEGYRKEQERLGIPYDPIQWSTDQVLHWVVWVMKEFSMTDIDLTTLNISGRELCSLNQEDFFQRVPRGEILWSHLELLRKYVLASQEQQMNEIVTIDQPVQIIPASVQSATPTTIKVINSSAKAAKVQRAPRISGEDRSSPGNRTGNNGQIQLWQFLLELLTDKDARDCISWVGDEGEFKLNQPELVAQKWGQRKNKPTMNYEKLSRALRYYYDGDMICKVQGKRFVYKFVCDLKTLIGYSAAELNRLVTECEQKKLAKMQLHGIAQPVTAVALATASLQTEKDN
# Method in brief: as §1
# ERG = molecular target: T4, ERG (Homo sapiens, UniProt P11308 1-479); settings: protein: recombinant; tags: N-terminal GST; dsDNA, one strand shown
# T4 sequence: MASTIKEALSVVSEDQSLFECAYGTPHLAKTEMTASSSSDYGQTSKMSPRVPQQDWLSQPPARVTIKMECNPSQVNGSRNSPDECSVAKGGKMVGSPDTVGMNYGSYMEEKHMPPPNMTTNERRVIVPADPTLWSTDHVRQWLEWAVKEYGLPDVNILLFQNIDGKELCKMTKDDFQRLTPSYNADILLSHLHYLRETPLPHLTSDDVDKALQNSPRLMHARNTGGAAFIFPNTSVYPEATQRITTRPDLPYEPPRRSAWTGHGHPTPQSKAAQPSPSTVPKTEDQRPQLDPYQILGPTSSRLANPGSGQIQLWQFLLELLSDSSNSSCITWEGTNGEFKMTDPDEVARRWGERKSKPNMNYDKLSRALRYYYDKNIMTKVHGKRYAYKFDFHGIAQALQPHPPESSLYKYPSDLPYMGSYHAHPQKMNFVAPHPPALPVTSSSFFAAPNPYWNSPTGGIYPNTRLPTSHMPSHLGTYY
# Method in brief: as §1
# ELF1 = ELF1 (Homo sapiens, UniProt P32519 1-619); settings: protein: recombinant; tags: N-terminal GST; dsDNA, one strand shown
# Method in brief: as §1
# EHF = molecular target: T5, EHF (Homo sapiens, UniProt Q9NZC4 1-300); settings: protein: recombinant; tags: N-terminal GST; dsDNA, one strand shown
# T5 sequence: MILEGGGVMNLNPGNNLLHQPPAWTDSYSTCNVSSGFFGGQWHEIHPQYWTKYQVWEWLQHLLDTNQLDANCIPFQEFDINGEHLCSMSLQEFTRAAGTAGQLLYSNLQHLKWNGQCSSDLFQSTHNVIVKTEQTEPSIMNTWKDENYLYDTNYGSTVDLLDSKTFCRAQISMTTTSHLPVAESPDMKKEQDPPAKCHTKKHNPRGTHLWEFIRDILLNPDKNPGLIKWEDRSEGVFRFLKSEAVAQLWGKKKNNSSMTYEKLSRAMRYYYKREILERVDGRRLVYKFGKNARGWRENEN
# Method in brief: as §1
# SPI1 = SPI1 (Homo sapiens, UniProt P17947 1-270); settings: protein: recombinant; tags: N-terminal GST; dsDNA, one strand shown
# Method in brief: as §1
# SPIB = SPIB (Homo sapiens, UniProt Q01892 1-262); settings: protein: recombinant; tags: N-terminal GST; dsDNA, one strand shown
# Method in brief: as §1
# ELK3 = molecular target: T6, ELK3 (Homo sapiens, UniProt P41970 1-407); settings: protein: recombinant; tags: N-terminal GST; dsDNA, one strand shown
# T6 sequence: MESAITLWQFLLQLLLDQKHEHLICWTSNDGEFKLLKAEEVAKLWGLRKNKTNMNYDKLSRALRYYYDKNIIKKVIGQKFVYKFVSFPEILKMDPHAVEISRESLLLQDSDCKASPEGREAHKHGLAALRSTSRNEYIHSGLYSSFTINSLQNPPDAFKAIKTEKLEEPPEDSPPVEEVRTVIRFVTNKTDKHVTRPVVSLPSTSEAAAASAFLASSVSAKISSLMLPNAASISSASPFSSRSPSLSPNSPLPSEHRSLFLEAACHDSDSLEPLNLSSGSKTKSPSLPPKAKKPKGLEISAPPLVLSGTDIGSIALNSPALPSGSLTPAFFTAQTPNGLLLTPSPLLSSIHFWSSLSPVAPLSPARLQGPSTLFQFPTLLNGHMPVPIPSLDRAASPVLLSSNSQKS
# Method in brief: as §1
# FEV = molecular target: T7, FEV (Homo sapiens, UniProt Q99581 1-238); settings: protein: recombinant; tags: N-terminal GST; dsDNA, one strand shown
# T7 sequence: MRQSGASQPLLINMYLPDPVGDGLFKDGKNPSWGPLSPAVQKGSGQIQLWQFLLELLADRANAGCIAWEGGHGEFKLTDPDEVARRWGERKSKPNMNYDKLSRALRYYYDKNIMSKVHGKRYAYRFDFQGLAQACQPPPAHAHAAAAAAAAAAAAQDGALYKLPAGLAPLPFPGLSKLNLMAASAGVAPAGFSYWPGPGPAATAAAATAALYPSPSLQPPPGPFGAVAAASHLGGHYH
# Method in brief: as §1
# ETV5 = ETV5 (Homo sapiens, UniProt P41161 1-510); settings: protein: recombinant; tags: N-terminal GST; dsDNA, one strand shown
# Method in brief: as §1
# HSF1 = HSF1 (Homo sapiens, UniProt Q00613 1-529); settings: protein: recombinant; tags: N-terminal GST; chain copies: 3; dsDNA, one strand shown
# Method in brief: as §1
# SPIC = molecular target: T8, SPIC (Homo sapiens, UniProt Q8N5J4 1-248); settings: protein: recombinant; tags: N-terminal GST; dsDNA, one strand shown
# T8 sequence: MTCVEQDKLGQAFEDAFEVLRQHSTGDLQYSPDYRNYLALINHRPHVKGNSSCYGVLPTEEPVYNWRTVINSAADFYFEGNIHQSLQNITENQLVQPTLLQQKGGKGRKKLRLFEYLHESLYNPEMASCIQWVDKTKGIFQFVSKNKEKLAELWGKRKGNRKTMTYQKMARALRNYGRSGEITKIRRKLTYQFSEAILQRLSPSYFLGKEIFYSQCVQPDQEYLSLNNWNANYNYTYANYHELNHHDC
# Method in brief: as §1
# ELF4 = ELF4 (Homo sapiens, UniProt Q99607 1-663); settings: protein: recombinant; tags: N-terminal GST; dsDNA, one strand shown
# Method in brief: as §1
# ELK4 = molecular target: T9, ELK4 (Homo sapiens, UniProt P28324-2 1-405); settings: protein: recombinant; tags: N-terminal GST; dsDNA, one strand shown
# T9 sequence: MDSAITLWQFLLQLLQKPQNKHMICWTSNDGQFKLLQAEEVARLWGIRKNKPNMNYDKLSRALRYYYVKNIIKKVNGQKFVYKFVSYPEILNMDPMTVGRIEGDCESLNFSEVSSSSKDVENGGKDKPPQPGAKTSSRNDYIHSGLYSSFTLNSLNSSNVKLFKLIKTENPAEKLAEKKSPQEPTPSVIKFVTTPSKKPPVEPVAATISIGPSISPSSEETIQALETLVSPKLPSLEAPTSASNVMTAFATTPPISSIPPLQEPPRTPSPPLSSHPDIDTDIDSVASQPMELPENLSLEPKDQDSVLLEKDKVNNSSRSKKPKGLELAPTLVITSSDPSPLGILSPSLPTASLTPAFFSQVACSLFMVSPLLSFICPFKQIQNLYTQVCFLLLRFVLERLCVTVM
# Method in brief: as §1
# ETV2 = molecular target: T10, ETV2 (Homo sapiens, UniProt O00321 1-342); settings: protein: recombinant; tags: N-terminal GST; dsDNA, one strand shown
# T10 sequence: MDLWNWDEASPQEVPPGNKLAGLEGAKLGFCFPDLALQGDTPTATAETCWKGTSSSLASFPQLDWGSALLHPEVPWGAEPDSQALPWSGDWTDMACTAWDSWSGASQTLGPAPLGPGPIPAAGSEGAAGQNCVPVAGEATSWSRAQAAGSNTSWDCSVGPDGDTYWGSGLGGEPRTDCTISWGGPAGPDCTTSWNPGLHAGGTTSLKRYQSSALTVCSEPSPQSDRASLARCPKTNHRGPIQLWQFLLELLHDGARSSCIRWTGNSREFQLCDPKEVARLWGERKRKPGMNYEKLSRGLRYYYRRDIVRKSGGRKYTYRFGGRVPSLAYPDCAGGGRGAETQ
# Method in brief: as §1
# ELF3 = molecular target: T11, ELF3 (Homo sapiens, UniProt P78545 1-371); settings: protein: recombinant; tags: N-terminal GST; dsDNA, one strand shown
# T11 sequence: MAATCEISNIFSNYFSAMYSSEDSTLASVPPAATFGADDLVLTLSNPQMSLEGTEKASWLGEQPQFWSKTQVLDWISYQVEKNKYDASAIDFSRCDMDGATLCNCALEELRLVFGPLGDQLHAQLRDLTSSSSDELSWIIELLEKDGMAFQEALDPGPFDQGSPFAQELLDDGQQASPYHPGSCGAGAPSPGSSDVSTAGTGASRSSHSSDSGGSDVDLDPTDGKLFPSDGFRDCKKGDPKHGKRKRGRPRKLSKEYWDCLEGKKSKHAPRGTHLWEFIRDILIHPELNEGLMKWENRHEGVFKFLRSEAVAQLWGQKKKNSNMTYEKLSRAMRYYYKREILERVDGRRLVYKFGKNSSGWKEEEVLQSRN
# Method in brief: as §1
# CRX = CRX (Homo sapiens, UniProt O43186 1-299); settings: protein: recombinant; tags: N-terminal GST; dsDNA, one strand shown
# Method in brief: as §1
# ETV1 = ETV1 (Homo sapiens, UniProt P50549 1-477); settings: protein: recombinant; tags: N-terminal GST; dsDNA, one strand shown
# Method in brief: as §1
# CRX, sequence (O43186 whole entry): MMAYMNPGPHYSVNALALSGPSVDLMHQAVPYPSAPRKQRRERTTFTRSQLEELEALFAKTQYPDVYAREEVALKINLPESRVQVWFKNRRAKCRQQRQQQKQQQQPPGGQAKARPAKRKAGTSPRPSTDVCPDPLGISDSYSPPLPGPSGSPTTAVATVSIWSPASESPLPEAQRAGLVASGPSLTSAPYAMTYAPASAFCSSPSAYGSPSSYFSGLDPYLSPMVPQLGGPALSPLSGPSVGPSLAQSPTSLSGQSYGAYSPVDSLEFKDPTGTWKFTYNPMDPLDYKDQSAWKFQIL
# HSF1, sequence (Q00613 whole entry): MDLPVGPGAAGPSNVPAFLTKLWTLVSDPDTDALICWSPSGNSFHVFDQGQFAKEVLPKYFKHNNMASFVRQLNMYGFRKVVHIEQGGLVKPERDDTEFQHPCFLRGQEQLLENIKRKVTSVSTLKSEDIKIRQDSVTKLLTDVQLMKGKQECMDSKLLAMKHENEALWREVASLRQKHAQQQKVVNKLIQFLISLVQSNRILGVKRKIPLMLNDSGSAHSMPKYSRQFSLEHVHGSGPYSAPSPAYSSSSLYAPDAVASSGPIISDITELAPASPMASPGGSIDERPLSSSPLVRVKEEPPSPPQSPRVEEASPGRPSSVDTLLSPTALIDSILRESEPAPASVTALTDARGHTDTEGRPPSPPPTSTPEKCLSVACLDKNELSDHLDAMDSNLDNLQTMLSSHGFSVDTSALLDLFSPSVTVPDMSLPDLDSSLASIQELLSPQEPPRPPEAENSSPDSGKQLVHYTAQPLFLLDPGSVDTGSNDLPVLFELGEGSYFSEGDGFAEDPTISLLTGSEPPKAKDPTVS
# ETV5, sequence (P41161 whole entry): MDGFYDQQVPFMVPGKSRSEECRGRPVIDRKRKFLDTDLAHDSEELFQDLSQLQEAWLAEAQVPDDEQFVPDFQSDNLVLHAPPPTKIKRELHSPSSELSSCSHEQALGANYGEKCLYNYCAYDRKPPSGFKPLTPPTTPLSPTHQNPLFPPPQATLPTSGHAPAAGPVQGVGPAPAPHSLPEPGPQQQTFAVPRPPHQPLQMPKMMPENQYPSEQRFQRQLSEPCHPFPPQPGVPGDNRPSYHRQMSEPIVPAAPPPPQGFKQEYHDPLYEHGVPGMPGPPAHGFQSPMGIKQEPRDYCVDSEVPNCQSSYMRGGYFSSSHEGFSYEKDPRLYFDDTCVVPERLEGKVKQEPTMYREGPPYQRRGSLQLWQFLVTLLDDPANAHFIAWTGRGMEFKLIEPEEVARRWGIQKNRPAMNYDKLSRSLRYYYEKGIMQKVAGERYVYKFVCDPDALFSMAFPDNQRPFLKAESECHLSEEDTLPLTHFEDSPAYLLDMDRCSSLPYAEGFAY
# ELF4, sequence (Q99607 whole entry): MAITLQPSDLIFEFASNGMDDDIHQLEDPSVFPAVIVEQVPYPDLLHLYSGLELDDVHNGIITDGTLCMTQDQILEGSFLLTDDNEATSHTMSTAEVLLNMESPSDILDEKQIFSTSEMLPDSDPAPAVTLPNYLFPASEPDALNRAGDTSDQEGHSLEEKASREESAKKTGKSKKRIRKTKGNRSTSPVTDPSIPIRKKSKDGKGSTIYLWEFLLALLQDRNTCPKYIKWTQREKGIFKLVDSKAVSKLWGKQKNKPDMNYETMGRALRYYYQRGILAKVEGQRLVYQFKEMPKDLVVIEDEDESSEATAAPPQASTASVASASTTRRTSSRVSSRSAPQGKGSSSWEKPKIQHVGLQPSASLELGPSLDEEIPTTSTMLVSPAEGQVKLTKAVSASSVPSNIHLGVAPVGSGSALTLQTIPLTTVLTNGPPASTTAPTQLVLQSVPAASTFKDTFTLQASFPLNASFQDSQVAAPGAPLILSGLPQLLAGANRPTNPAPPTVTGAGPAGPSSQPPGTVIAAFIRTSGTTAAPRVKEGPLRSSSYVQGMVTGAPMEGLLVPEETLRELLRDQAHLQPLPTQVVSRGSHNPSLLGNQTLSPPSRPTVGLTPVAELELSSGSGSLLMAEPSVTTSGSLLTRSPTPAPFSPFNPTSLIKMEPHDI
# SPIB, sequence (Q01892 whole entry): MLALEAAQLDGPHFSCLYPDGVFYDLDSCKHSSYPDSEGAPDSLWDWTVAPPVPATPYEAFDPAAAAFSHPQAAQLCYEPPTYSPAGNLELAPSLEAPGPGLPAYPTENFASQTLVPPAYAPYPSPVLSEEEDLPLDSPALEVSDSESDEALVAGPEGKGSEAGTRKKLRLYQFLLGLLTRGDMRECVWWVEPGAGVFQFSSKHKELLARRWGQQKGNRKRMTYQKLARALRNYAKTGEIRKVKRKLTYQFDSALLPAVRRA
# ETV1, sequence (P50549 whole entry): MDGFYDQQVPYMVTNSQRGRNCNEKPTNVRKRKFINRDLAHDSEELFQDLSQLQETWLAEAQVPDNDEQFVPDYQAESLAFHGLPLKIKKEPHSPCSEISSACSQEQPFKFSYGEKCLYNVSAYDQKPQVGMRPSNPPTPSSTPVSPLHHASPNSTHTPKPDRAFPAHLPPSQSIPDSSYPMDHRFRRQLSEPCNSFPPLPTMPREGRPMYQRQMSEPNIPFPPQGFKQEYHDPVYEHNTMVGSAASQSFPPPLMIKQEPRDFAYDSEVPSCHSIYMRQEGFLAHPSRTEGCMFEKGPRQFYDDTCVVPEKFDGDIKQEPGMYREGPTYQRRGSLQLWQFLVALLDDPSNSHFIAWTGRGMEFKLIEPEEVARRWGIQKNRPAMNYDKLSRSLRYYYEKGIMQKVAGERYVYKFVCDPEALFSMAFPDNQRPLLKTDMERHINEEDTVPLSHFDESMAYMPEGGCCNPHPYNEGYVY
# ELF1, sequence (P32519 whole entry): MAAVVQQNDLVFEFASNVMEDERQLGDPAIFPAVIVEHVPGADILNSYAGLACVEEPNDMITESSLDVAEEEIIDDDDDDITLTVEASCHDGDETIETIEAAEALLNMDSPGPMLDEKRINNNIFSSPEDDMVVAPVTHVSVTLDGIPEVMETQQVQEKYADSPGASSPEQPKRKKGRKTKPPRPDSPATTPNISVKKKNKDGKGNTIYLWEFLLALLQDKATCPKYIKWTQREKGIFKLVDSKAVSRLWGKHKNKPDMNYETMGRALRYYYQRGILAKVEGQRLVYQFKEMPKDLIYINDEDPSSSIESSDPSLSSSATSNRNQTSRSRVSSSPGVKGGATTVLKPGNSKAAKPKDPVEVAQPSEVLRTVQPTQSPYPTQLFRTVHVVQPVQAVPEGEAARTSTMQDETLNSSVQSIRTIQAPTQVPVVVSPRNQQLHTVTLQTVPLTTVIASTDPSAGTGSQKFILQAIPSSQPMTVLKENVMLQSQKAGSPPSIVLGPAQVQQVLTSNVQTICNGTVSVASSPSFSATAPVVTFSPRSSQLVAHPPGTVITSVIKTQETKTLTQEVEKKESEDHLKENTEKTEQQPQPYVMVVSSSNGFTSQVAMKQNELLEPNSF
sequence,measurement,setting,value
GCTATT,binding signal,FLI1,"1.33 fold enrichment (6-mer frequency, TF over GST control)"
same,binding signal,ELK1,"1.34 fold enrichment (6-mer frequency, TF over GST control)"
same,binding signal,GABPA,"1.36 fold enrichment (6-mer frequency, TF over GST control)"
same,binding signal,ERG,"1.3 fold enrichment (6-mer frequency, TF over GST control)"
same,binding signal,ELF1,"1.26 fold enrichment (6-mer frequency, TF over GST control)"
same,binding signal,EHF,"1.39 fold enrichment (6-mer frequency, TF over GST control)"
same,binding signal,SPI1,"1.3 fold enrichment (6-mer frequency, TF over GST control)"
same,binding signal,SPIB,"1.28 fold enrichment (6-mer frequency, TF over GST control)"
same,binding signal,ELK3,"1.39 fold enrichment (6-mer frequency, TF over GST control)"
same,binding signal,FEV,"1.29 fold enrichment (6-mer frequency, TF over GST control)"
same,binding signal,ETV5,"1.3 fold enrichment (6-mer frequency, TF over GST control)"
same,binding signal,HSF1,"1.22 fold enrichment (6-mer frequency, TF over GST control)"
same,binding signal,SPIC,"1.38 fold enrichment (6-mer frequency, TF over GST control)"
same,binding signal,ELF4,"1.38 fold enrichment (6-mer frequency, TF over GST control)"
same,binding signal,ELK4,"1.56 fold enrichment (6-mer frequency, TF over GST control)"
same,binding signal,ETV2,"1.41 fold enrichment (6-mer frequency, TF over GST control)"
same,binding signal,ELF3,"1.45 fold enrichment (6-mer frequency, TF over GST control)"
same,binding signal,CRX,"1.38 fold enrichment (6-mer frequency, TF over GST control)"
same,binding signal,ETV1,"1.3 fold enrichment (6-mer frequency, TF over GST control)"
